# Test results taken from PubChem BioAssay (EPA / NIEHS).
# Calls of active or inactive are those of the source. Rule for the calls: active = hit-call score of the fitted dose curve at least 0.9, where 1 is the maximum; inactive = score below 0.9.
# Read-out: Fatty acid synthase (Homo sapiens) (UniProt P49327)
# Assay: LTEA_HepaRG_FASN: Life Technologies and Expression Analysis (LTEA) Assay for Fatty Acid Synthase (FASN) using HepaRG (AID 2283448);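 for AC50: differentiated human HepaRG liver cells in serum-free induction medium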
# Conditions: mRNA level, 48 h; actives raise or lower the signal
# How it was run: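 FASN expression changes, up or down relative to 0.5% DMSO, were measured by qRT-PCR in human HepaRG cells after 48 h treatment with chemicals at eight concentrations (half-log steps from 100 uM).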
# Fatty acid synthase (Homo sapiens), sequence (P49327 whole entry, looked up): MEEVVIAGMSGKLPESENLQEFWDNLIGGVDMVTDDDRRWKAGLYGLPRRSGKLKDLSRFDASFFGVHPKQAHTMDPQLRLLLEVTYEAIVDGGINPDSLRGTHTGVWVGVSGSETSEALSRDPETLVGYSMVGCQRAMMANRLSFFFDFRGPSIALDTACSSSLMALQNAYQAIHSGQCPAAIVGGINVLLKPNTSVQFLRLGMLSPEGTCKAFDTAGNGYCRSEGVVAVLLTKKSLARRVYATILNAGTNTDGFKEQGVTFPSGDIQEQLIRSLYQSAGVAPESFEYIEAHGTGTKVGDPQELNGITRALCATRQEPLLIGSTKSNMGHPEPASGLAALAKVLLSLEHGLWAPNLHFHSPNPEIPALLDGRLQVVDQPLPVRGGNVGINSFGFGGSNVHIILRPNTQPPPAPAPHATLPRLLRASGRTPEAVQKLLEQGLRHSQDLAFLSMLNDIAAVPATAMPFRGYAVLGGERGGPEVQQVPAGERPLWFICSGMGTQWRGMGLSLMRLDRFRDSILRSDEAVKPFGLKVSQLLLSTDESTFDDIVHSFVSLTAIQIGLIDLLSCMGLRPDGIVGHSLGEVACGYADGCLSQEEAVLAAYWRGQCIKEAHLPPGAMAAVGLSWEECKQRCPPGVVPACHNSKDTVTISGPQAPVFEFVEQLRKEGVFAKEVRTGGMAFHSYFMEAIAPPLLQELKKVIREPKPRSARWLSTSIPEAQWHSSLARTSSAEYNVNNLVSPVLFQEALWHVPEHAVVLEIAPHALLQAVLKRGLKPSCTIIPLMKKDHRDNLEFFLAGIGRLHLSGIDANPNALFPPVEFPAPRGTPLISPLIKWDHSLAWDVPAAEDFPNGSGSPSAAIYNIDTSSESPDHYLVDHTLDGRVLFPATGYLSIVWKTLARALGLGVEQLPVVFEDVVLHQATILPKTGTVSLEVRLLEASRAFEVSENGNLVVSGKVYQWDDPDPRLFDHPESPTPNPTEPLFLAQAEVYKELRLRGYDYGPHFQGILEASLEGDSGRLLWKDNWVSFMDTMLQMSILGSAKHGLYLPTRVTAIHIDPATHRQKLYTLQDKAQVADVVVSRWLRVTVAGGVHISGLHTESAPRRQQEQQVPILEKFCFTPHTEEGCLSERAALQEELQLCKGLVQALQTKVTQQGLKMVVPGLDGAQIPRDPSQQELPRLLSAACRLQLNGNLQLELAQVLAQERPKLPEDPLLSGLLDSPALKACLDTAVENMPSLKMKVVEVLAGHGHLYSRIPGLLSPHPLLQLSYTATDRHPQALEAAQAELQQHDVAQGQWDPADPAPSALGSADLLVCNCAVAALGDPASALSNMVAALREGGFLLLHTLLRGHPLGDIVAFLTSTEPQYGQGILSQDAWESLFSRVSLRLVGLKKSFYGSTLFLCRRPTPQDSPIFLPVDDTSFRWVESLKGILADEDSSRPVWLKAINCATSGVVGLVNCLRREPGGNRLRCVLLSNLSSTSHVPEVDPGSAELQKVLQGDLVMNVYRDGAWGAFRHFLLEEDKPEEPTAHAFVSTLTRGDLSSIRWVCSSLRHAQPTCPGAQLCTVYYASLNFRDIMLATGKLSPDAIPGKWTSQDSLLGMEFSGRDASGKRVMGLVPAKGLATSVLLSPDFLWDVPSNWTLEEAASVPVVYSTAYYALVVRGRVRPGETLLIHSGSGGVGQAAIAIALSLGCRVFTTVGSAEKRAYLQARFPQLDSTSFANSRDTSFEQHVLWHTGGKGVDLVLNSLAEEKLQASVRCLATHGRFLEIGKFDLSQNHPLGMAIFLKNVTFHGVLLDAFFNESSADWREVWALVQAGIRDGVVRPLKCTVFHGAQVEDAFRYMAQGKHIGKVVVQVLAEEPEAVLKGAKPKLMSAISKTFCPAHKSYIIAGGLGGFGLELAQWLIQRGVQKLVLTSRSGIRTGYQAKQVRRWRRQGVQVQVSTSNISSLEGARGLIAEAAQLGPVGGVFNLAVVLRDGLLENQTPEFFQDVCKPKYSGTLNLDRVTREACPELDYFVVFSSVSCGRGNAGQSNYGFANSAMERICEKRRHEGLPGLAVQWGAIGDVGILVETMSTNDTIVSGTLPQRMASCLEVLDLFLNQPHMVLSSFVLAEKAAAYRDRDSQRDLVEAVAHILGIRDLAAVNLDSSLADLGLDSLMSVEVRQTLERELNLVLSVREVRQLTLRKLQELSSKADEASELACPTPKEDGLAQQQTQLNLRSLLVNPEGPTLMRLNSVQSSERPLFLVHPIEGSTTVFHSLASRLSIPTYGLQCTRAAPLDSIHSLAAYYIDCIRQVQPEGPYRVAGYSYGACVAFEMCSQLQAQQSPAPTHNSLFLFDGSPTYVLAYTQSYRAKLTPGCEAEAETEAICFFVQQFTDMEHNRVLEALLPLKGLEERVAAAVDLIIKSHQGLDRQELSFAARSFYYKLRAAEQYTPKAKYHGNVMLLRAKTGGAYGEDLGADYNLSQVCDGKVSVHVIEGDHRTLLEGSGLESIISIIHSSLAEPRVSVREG
SMILES,outcome,AC50
OCCCl,inactive,
CCNS(=O)(=O)C(F)(F)C(F)(F)C(F)(F)C(F)(F)C(F)(F)C(F)(F)C(F)(F)C(F)(F)F,,48.2 µM (active)
COC(=O)Nc1nc2ccccc2[nH]1,inactive,
O=Cc1ccco1,inactive,
CCCCC(CC)COC(=O)c1ccc(C(=O)OCC(CC)CCCC)c(C(=O)OCC(CC)CCCC)c1 (stereo not given),inactive,
CCCCCCCCn1sccc1=O,,75.1 µM (active)
CC(C)(C)OOC(=O)c1ccccc1,inactive,
c1ccc2c(c1)oc1ccccc12,inactive,
COc1cc(C=O)cc2c1[C@H](COC(N)=O)[C@]1(OC(C)=O)ON2C[C@H]2[C@@H]1N2C(C)=O,inactive,
CCN(CC)CCO,inactive,
ClC1=C(Cl)C2(Cl)C3C(Cl)C=CC3C1(Cl)C2(Cl)Cl (stereo not given),inactive,
CCC[CH2][Sn]([Cl])([CH2]CCC)[CH2]CCC,,2.86 µM (active)
CN(C)[C@@H]1C(=O)C(C(N)=O)=C(O)[C@@]2(O)C(=O)C3=C(O)c4c(O)cccc4[C@@](C)(O)[C@H]3C[C@@H]12,inactive,
ClCCOCCCl,inactive,
Clc1ccc(C(c2ccc(Cl)cc2)C(Cl)Cl)cc1,,73.7 µM (active)
N#CC(Br)Br,inactive,
CC(O)CCO (stereo not given),inactive,
C1=Cc2cccc3cccc1c23,inactive,
CCCSC(=O)N(CCC)CCC,inactive,
OCCOCCO,inactive,
Clc1ccc(Cl)c(Cl)c1,inactive,
CC(C)(OOC(C)(C)c1ccccc1)c1ccccc1,inactive,
Clc1ccccc1Cl,inactive,
C[N+](C)(C)CC1CO1 (stereo not given),inactive,
COC(=O)c1ccccc1N,inactive,
